The text below walks through data of PubChem BioAssay AID694 (Emory University Molecular Libraries Screening Center, 2007).

This assay has as its target Estrogen receptor (Homo sapiens) (UniProt P03372). In words: ERα coactivator peptide binding inhibitors, primary screen, biochemical, LOPAC library, TR-FRET (AID 694).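 Also: receptor was agonist-bound with estradiol present during the assay.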 Conditions: TR-FRET ERalpha-coactivator peptide binding, stronger effect = higher value.

Out of some 1,300 compounds screened, about 25 (2%) were called active. No rule for the calls is given here. Many of the other results were omitted from the sample, so actives are more common in it than they were.

Sequence of Estrogen receptor (Homo sapiens) (P03372 whole entry, looked up): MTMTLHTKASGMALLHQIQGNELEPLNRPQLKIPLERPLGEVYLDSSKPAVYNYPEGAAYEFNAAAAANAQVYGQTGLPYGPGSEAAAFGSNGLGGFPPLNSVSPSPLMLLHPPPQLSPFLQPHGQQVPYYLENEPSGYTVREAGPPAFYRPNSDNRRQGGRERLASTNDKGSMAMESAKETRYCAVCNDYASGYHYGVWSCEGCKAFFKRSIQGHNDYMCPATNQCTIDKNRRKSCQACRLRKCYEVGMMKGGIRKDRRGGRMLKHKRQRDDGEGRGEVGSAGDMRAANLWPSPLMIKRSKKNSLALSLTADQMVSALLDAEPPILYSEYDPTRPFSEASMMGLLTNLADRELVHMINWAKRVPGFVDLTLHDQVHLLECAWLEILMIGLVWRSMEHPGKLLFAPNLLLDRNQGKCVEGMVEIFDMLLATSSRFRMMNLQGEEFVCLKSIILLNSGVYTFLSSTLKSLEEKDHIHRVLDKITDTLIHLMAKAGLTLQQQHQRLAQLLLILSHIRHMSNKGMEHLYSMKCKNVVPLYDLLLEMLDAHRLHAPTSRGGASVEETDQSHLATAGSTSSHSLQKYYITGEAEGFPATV

With `COc1cc(C(=O)OCCCN2CCCN(CCCOC(=O)c3cc(OC)c(OC)c(OC)c3)CC2)cc(OC)c1OC`, the inhibition (as a rule, the relative decrease from the control value, in per cent) (at 45 µM) is -2.88% (inactive) and the inhibition (inhibition, at 15 µM) worked out at -1.75%.

Turning to `CN1C(C)(C)CCCC1(C)C`, the inhibition (at 45 µM) was -1.09% (inactive) and the inhibition (inhibition, at 15 µM) came out at -2.02%.

On to `Oc1ccc(-c2nc(-c3ccc(F)cc3)c(-c3ccncc3)[nH]2)cc1`, for which the inhibition (at 45 µM) was -3.04% (inactive) and the inhibition (inhibition, at 15 µM) came to -1.6%.

For the molecule `Cc1cc(NC(=O)Nc2ccc3c(ccn3C)c2)sn1`, the inhibition is 0.07% (inactive) (at 45 µM) and -2% (inhibition, at 15 µM).

As for `CN1CCc2cc(Cl)c(O)cc2[C@@H](c2ccccc2)C1`, the inhibition was 1.68% (inactive) (at 45 µM) and 0.35% (inhibition, at 15 µM).

Take `COC(=O)[C@H]1[C@H]2C[C@H]3c4[nH]c5ccccc5c4CCN3C[C@H]2CC[C@@H]1O`: the inhibition (at 45 µM) was 1.18% (inactive) and the inhibition (inhibition, at 15 µM) is 3.29%.

As for `NCCNC(=O)c1ccc(Cl)cc1`, the inhibition reads like this: (at 45 µM) -1.66% (inactive); (inhibition, at 15 µM) 0.74%.

For the molecule `CCOC(=O)Nc1ccc(NCc2ccc(F)cc2)nc1N`, the inhibition by setting is: (at 45 µM) -2.33% (inactive); (inhibition, at 15 µM) -0.39%.

As to `CCNC(=O)C1OC(n2cnc3c(NCc4ccccc4)ncnc32)C(O)C1O` (stereo not given), the inhibition is -1.65% (inactive) (at 45 µM) and 1.9% (inhibition, at 15 µM).

For the molecule `C=CCN1CCc2c(cc(O)c(O)c2Br)[C@@H](c2ccccc2)C1`, the inhibition reads like this: (at 45 µM) 2.69% (inactive); (inhibition, at 15 µM) 6.75%.

With `N[C@@H](CCCC(=O)O)C(=O)O`, the inhibition is -21.2% (active) (at 45 µM) and 50.5% (inhibition, at 15 µM).

In the case of `CC(=O)[C@H]1CCC2C3CC=C4C[C@@H](OS(=O)(=O)O)CC[C@]4(C)C3CC[C@@]21C` (stereo not given in full), the inhibition is, setting by setting: (at 45 µM) 0.32% (inactive); (inhibition, at 15 µM) 0.94%.

As for `COC(=O)[C@H](NC(=O)c1cc(-c2ccccc2)nc2ccccc12)c1ccccc1`, the inhibition runs as follows: (at 45 µM) 1.85% (inactive); (inhibition, at 15 µM) 2.38%.

For the molecule `O=c1c(O)c(-c2cc(O)c(O)c(O)c2)oc2cc(O)cc(O)c12`, the inhibition by setting is: (at 45 µM) 84% [fluorescence artefact?] (active); (inhibition, at 15 µM) 62.7%.

In the case of `CCCn1c(=O)c2c(ncn2C)n(CCC)c1=O`, the inhibition (at 45 µM) is 5.51% (inactive) and the inhibition (inhibition, at 15 µM) was -1.66%.

Consider `C/C(=C\c1ccc(C(=O)O)cc1)c1ccc2c(c1)C(C)(C)CCC2(C)C`, for which the inhibition is, setting by setting: (at 45 µM) 40.9% (inactive); (inhibition, at 15 µM) 34.2%.

As to `CC1=C(C(=O)O)N2C(=O)[C@@H](NC(=O)C(N)c3ccccc3)[C@H]2SC1` (stereo not given in full), the inhibition (at 45 µM) is -5% (inactive) and the inhibition (inhibition, at 15 µM) came out at -4.71%.

For the molecule `CCCCN1CCC(COC(=O)c2cc(Cl)c(N)c3c2OCCO3)CC1`, the inhibition runs as follows: (at 45 µM) -8.8% (inactive); (inhibition, at 15 µM) -4.44%.

Take `Oc1cc(O)c2c(c1)O[C@H](c1ccc(O)c(O)c1)[C@@H](O)C2`: the inhibition (at 45 µM) is 26.6% (inactive) and the inhibition (inhibition, at 15 µM) was determined as 10.3%.

Take `CN[C@H](CC(=O)O)C(=O)O`: the inhibition is -0.69% (inactive) (at 45 µM) and -0.99% (inhibition, at 15 µM).

`C[C@@H](CN1CCC(Cc2ccccc2)CC1)[C@@H](O)c1ccc(O)cc1`: the inhibition is -2% (inactive) (at 45 µM) and 1.32% (inhibition, at 15 µM).

As to `CC1(C)CCC2=C(O1)c1ccccc1C(=O)C2=O`, the inhibition (at 45 µM) was 0.18% (inactive) and the inhibition (inhibition, at 15 µM) turned out to be -0.19%.

Turning to `O=C(O)c1cc([N+](=O)[O-])ccc1NCCCc1ccccc1`, the inhibition was 1.89% (inactive) (at 45 µM) and -3.54% (inhibition, at 15 µM).

Turning to `Cn1cc(C(F)(F)F)nc1-c1ccc(OCC(O)CNCCOc2ccc(O)c(C(N)=O)c2)cc1` (stereo not given), the inhibition (at 45 µM) is -4.07% (inactive) and the inhibition (inhibition, at 15 µM) is -6.05%.

Take `CCCCCC(O)CCCC(=O)O` (stereo not given): the inhibition reads like this: (at 45 µM) -5.09% (inactive); (inhibition, at 15 µM) 11.3%.

For `Nc1ncnc2c1ncn2[C@@H]1O[C@H](C(=O)NC2CC2)[C@H](O)C1O` (stereo not given in full), the inhibition reads like this: (at 45 µM) -7.62% (inactive); (inhibition, at 15 µM) -0.92%.

With `C[N+](C)(C)CCOC(=O)CCC(=O)OCC[N+](C)(C)C`, the inhibition is -6.43% (inactive) (at 45 µM) and 0.18% (inhibition, at 15 µM).

With `CC(CCc1ccccc1)NCC(O)c1ccc(O)c(C(N)=O)c1` (stereo not given), the inhibition is, setting by setting: (at 45 µM) 5.4% (inactive); (inhibition, at 15 µM) 3.9%.

`C[C@]12CCC(=O)C=C1CC[C@@H]1[C@@H]2[C@@H](O)C[C@@]2(C)[C@H]1CC[C@]2(O)C(=O)COC(=O)CCC(=O)O`: the inhibition is, setting by setting: (at 45 µM) 0.81% (inactive); (inhibition, at 15 µM) 1.7%.

As to `O=c1c(O)c(-c2ccc(O)c(O)c2)oc2cc(O)cc(O)c12`, the inhibition runs as follows: (at 45 µM) 59.6% (inactive); (inhibition, at 15 µM) 26.6%.

In the case of `COc1ccccc1NC(=O)Nc1nc(-c2cccnc2)nc2ccccc12`, the inhibition reads like this: (at 45 µM) 7.9% (inactive); (inhibition, at 15 µM) 4.04%.

For `CN(C)CCCCSC(=N)N`, the inhibition was -2.28% (inactive) (at 45 µM) and 0.11% (inhibition, at 15 µM).

With `CCCCOC(=O)NS(=O)(=O)c1sc(CC(C)C)cc1-c1ccc(Cn2c(CC)nc3c(C)cc(C)nc32)cc1`, the inhibition (at 45 µM) was 8.38% (inactive) and the inhibition (inhibition, at 15 µM) was 2.57%.

With `CC(C)(Sc1ccc(CCN(CCCCC2CCCCC2)C(=O)NC2CCCCC2)cc1)C(=O)O`, the inhibition was 43.1% (inactive) (at 45 µM) and 8.46% (inhibition, at 15 µM).

Consider `CCCCCCCCCCC/C=C\C(C)(C)/C=C\CCCC(=O)O`, for which the inhibition was 33.3% (inactive) (at 45 µM) and 17.4% (inhibition, at 15 µM).

As to `CCCCCCCCCCCCC/C=C/C(O)C(N)CO` (stereo not given), the inhibition is 17.6% (inactive) (at 45 µM) and -17.3% (inhibition, at 15 µM).

As to `COc1cc2c(CCNC(C)=O)c[nH]c2cc1O`, the inhibition runs as follows: (at 45 µM) -5.77% (inactive); (inhibition, at 15 µM) -3%.

For `CCCCCCC/C=C\CCCCCCCCC(=O)O`, the inhibition is 63.2% (inactive) (at 45 µM) and 46.6% (inhibition, at 15 µM).

Regarding `C=Cc1c(C)c2cc3[nH]c(cc4nc(cc5nc(cc1[nH]2)C(C)=C5CCC(=O)O)C(CCC(=O)O)=C4C)c(C)c3C=C`, the inhibition by setting is: (at 45 µM) 93.6% [fluorescence artefact?] (active); (inhibition, at 15 µM) 73.7%.

`C[n+]1cc2c3c(ccc2c2ccc4cc5c(cc4c21)OCO5)OCO3`: the inhibition was 7.36% (inactive) (at 45 µM) and 3.96% (inhibition, at 15 µM).

With `O=C(O)CNC(=O)C(CS)Cc1ccccc1` (stereo not given), the inhibition reads like this: (at 45 µM) -3.83% (active); (inhibition, at 15 µM) 50.5%.

For `N=c1c[n+](N2CCOCC2)[n-]o1`, the inhibition by setting is: (at 45 µM) 3.79% (inactive); (inhibition, at 15 µM) 4.24%.

In the case of `CCCCCCCCCCCCCCSCC(=O)O`, the inhibition is, setting by setting: (at 45 µM) 97.7% [fluorescence artefact?] (active); (inhibition, at 15 µM) 66.6%.

With `O=c1[nH]c2cc(C(F)(F)F)ccc2n1-c1cc(C(F)(F)F)ccc1O`, the inhibition (at 45 µM) is 2.02% (inactive) and the inhibition (inhibition, at 15 µM) was 1.4%.

On to `Nc1ncnc2c1nc(Sc1ccc(Cl)cc1)n2C1OC2COP(=O)(O)O[C@@H]2[C@@H]1O` (stereo not given in full), for which the inhibition was 2.25% (inactive) (at 45 µM) and -0.54% (inhibition, at 15 µM).

In the case of `COc1ccccc1CNCCCCCCNCCCCCCCCNCCCCCCNCc1ccccc1OC`, the inhibition is 10.9% (inactive) (at 45 µM) and 6.92% (inhibition, at 15 µM).

As for `CN(CCOc1ccc(C[C@H](Nc2ccccc2C(=O)c2ccccc2)C(=O)O)cc1)c1ccccn1`, the inhibition is 2.05% (inactive) (at 45 µM) and 2.17% (inhibition, at 15 µM).

With `N=c1nc(N2CCCCC2)cc(N)n1O`, the inhibition is, setting by setting: (at 45 µM) 2.01% (inactive); (inhibition, at 15 µM) -3.53%.

Consider `NC(CCCP(=O)(O)O)C(=O)O` (stereo not given), for which the inhibition runs as follows: (at 45 µM) -8.81% (inactive); (inhibition, at 15 µM) -3.89%.

On to `O=C(O)C1=CC(=C(c2ccc(O)c(C(=O)O)c2)c2ccc(O)c(C(=O)O)c2)C=CC1=O`, for which the inhibition is 88.6% [fluorescence artefact?] (active) (at 45 µM) and 76% (inhibition, at 15 µM).
